# Laboratory results reported in article PMC7862700, “An all-to-all approach to the identification of sequence-specific readers for epigenetic DNA modifications on cytosine”.
# Columns and labels:
# Test in all cases: DAPPL (digital affinity profiling via proximity ligation, sequencing); 10 mM Tris-HCl pH 7.5, 50 mM NaCl, 1 mM DTT, 4% glycerol, room temperature, 30 min; GST-TFs on glutathione beads, 16-mer random dsDNA library, 0.1% formaldehyde crosslink after washing; high values mean tight binding
# Conditions in all cases: protein: recombinant; tags: N-terminal GST; dsDNA, one strand shown
# [1] = target: T1, FLI1 (Homo sapiens, UniProt Q01543 1-452)
# T1 sequence: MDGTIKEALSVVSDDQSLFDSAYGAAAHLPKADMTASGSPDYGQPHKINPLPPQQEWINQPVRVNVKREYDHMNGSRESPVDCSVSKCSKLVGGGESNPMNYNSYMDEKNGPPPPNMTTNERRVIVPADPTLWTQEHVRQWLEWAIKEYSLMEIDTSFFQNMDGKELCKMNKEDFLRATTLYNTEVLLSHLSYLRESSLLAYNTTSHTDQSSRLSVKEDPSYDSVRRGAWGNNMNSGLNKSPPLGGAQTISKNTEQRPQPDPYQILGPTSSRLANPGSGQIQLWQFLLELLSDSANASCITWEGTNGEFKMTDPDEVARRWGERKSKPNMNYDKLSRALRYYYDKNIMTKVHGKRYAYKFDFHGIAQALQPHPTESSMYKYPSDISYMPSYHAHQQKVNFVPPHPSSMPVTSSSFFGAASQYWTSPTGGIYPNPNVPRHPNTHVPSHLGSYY
# Method in brief: (§1)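 Each value of binding signal is a hexamer's read frequency for a factor divided by the same hexamer's frequency in the tag-only sample. Barcoded, bead-captured GST fusions of human transcription factors made in yeast were pooled with that sample and incubated with 200 nmole of a random double-stranded 16-mer DNA library in Tris/NaCl/DTT/glycerol buffer at room temperature for 30 min. Washing, 0.1% formaldehyde crosslinking, proximity ligation, PCR and Illumina NextSeq500 sequencing followed.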
# [2] = target: T2, ELK1 (Homo sapiens, UniProt P19419 1-428)
# T2 sequence: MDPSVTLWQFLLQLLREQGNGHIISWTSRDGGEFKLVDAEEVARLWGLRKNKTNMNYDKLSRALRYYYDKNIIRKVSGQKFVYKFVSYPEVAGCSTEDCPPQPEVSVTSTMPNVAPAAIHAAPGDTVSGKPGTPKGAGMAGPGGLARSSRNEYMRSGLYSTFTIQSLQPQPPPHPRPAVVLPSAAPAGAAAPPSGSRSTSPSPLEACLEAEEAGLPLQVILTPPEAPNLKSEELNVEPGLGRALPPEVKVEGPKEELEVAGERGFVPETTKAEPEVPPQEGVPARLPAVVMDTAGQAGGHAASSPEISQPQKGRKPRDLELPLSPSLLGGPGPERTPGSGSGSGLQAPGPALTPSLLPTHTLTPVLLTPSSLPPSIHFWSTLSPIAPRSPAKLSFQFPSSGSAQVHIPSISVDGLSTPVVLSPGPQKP
# Method in brief: as §1
# [3] = target: T3, GABPA (Homo sapiens, UniProt Q06546 1-454)
# T3 sequence: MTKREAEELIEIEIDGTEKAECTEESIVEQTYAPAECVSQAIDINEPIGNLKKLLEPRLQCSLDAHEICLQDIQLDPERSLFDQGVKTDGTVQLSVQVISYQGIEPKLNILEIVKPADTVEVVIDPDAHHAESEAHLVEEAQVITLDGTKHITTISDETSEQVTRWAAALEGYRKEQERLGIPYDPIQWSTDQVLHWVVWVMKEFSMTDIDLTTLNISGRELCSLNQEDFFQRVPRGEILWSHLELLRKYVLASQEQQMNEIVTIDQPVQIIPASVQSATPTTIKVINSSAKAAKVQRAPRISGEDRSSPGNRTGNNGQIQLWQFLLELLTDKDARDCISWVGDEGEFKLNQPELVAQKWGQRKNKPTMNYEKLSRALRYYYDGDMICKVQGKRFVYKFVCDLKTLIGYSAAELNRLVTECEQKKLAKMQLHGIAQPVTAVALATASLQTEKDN
# Method in brief: as §1
# [4] = target: T4, ERG (Homo sapiens, UniProt P11308 1-479)
# T4 sequence: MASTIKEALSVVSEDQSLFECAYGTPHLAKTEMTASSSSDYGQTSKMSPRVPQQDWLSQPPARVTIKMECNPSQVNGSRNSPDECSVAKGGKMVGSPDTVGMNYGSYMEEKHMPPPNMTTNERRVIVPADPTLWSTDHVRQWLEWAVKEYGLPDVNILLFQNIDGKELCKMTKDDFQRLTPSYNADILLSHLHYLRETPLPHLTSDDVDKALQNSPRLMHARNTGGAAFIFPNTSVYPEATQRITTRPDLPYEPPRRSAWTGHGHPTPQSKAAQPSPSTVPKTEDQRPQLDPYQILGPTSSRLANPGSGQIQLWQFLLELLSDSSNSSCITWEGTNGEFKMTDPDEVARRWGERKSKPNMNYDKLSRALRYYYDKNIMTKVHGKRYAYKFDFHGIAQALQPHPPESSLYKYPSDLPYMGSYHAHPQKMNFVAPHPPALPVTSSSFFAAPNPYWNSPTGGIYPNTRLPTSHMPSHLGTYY
# Method in brief: as §1
# [5] = target: ELF1 (Homo sapiens, UniProt P32519 1-619)
# ELF1, sequence (P32519 whole entry): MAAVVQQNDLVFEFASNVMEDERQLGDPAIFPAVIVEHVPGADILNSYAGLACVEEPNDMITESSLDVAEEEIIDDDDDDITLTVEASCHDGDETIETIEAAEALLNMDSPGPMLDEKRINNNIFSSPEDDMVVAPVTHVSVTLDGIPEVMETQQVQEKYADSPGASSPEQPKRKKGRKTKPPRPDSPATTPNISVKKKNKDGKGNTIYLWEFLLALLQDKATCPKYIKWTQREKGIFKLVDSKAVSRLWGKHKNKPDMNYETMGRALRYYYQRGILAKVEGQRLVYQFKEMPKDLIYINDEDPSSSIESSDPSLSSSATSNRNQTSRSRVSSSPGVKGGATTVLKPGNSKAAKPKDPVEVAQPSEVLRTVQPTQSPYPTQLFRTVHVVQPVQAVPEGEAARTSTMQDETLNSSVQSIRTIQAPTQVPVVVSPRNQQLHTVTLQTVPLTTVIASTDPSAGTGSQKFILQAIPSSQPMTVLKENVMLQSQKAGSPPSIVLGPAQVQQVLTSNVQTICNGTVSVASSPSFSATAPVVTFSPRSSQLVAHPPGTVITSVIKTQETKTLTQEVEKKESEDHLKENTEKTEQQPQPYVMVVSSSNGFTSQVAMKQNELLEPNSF
# Method in brief: as §1
# [6] = target: T5, EHF (Homo sapiens, UniProt Q9NZC4 1-300)
# T5 sequence: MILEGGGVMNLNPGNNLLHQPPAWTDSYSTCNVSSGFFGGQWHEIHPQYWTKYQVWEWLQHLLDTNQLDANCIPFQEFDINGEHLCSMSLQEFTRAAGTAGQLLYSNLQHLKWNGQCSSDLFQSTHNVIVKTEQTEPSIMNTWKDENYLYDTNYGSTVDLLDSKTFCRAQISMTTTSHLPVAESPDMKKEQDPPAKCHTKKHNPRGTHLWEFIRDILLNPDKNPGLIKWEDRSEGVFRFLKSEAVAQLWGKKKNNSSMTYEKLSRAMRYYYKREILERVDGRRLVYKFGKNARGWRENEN
# Method in brief: as §1
# [7] = target: SPI1 (Homo sapiens, UniProt P17947 1-270)
# Method in brief: as §1
# [8] = target: SPIB (Homo sapiens, UniProt Q01892 1-262)
# SPIB, sequence (Q01892 whole entry): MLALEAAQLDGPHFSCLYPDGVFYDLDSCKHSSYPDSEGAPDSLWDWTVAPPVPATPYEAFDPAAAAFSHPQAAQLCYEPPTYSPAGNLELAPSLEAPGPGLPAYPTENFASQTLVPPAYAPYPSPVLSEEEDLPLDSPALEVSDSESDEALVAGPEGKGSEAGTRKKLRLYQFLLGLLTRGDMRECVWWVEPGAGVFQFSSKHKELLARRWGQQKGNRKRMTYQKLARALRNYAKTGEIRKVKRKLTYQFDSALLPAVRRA
# Method in brief: as §1
# [9] = target: T6, ELK3 (Homo sapiens, UniProt P41970 1-407)
# T6 sequence: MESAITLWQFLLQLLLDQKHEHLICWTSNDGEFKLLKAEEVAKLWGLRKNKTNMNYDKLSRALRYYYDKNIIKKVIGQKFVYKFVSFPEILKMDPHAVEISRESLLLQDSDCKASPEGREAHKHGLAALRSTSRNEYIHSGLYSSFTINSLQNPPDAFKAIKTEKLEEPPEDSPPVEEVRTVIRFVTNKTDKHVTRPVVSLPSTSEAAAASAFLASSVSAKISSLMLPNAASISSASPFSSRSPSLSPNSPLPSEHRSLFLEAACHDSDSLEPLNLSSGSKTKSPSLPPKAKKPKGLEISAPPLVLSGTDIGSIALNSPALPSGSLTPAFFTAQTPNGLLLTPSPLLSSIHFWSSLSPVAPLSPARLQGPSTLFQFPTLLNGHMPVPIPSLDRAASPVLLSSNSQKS
# Method in brief: as §1
sequence,measurement,setting,value
CTCCTG,binding signal,[1],"1.66 fold enrichment (6-mer frequency, TF over GST control)"
same,binding signal,[2],"1.69 fold enrichment (6-mer frequency, TF over GST control)"
same,binding signal,[3],"1.74 fold enrichment (6-mer frequency, TF over GST control)"
same,binding signal,[4],"1.51 fold enrichment (6-mer frequency, TF over GST control)"
same,binding signal,[5],"1.65 fold enrichment (6-mer frequency, TF over GST control)"
same,binding signal,[6],"1.33 fold enrichment (6-mer frequency, TF over GST control)"
same,binding signal,[7],"1.58 fold enrichment (6-mer frequency, TF over GST control)"
same,binding signal,[8],"1.7 fold enrichment (6-mer frequency, TF over GST control)"
same,binding signal,[9],"1.73 fold enrichment (6-mer frequency, TF over GST control)"
